A selection: hits, their analogues and other compounds. The true share with any hit is near 2.4%.
D2 antag – antagonizes the human D2 dopamine receptor; 2% of 340,000 active; AID 485344; inhibition, % at 10 µM; HEK293 TREx D2 cells, calcium flux, dopamine EC80; in the data active = inhibition above about 30%; inactive = below that, where a call was filed
Target sequence (P14416 whole entry, looked up): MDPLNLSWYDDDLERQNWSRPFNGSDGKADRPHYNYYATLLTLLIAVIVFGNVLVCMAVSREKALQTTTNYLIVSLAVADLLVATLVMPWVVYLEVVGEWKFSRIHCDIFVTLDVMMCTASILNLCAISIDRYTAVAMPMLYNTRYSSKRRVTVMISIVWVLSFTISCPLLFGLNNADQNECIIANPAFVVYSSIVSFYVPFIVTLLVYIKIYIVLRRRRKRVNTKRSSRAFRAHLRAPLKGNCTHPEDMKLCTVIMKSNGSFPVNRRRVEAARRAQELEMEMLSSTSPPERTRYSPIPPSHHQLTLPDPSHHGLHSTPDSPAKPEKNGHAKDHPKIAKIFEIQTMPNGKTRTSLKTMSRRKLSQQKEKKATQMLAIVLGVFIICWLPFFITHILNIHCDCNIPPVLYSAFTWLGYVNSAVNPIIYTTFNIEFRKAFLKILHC
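Tetracycline-induced HEK293 TREx cells expressing D2 receptor forced-coupled to calcium signalling, loaded with no-wash calcium dye. Compounds added and calcium flux read 180 s, then dopamine added at EC80 and read a further 180 s.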
D2 PAM-1 – positive allosteric modulators of human D2 dopamine receptor. HEK293 T-REx D2, calcium flux, EC20 dopamine potentiation. AID 485347. potentiation, % at 10 µM. 0.34% of 340,000 active. P14416;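 active = potentiation over 3 SD above the plate norm, cut at about 30% in these data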
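Potentiation of an EC20 dopamine calcium response is measured in a force-coupled, tetracycline-inducible Hek293 Trex D2 line. Compound-only kinetic reads over 180 s flag agonists before dopamine addition.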
D2 ag-1 – agonists of human D2 dopamine receptor | HEK293 T-REx D2 cells, calcium flux agonist mode | activation, % at 2 µM | 0.53% of 340,000 active | P14416 | AID 485358;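 active = activation over 3 SD above normal in the single-dose calcium agonist read, cut at about 30% in these data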
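Agonism is scored from calcium flux in a force-coupled, inducible HEK293 cell line expressing D2, read kinetically for 180 s after compound addition against dopamine controls.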
D2 ag-2 – agonists of human D2 dopamine receptor (beta-arrestin); DiscoveRx PathHunter D2 beta-arrestin, luminescence, 90 min; 100% = 57 uM dopamine signal; 0.084% of 360,000 active; activation, % (no concentration beside the values); in the data active = activation above about 40%
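Agonist mode: compounds alone added to overnight-plated D2 PathHunter cells for 90 min at 37 C, with 57 uM final dopamine (EC100) defining full response. Beta-arrestin recruitment detected by chemiluminescent reagent, read after 1 h at ambient temperature.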
D2 PAM-2 – positive allosteric modulators of human D2 dopamine receptor; DiscoveRx D2 beta-arrestin cells, luminescence, 90 min; 100% = 57 uM dopamine signal; AID 624464; 0.23% of 360,000 active; potentiation, % (concentration not given with the values); in the data active = potentiation above about 50%
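PathHunter D2 cells, attached overnight at 37 deg C, received compound in DMSO plus dopamine at EC20 (50 nM final) for 90 min at 37 deg C. Beta-arrestin recruitment was read as luminescence after 1 h with detection reagent at ambient temperature.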
Each line names hits and unclear results; the compound was inactive in the other large screens.

Cc1cccc(Nc2nnc(-c3ccc(C)c(S(=O)(=O)NCC4CCCO4)c3)c3ccccc23)c1 (stereo not drawn)	none (no result: D2 antag, D2 ag-2, D2 PAM-2)
COCCn1c(=O)[nH]c2cc(C(=O)Nc3cccc(F)c3)ccc2c1=O	D2 ag-1 39.9
Cc1cc(C)c2c(=O)[nH]c(SCC(=O)N(C)C)nc2n1	D2 PAM-1 37
CCc1nnc(NC(=O)C2CCCN(c3nc(C)cc(C)n3)C2)s1 (stereo not drawn)	none
COc1cc(CN2CCC(Cc3ccccc3)CC2)c([N+](=O)[O-])cc1OC	none
CCOc1ccc(N2C(=O)CN=C2Nc2ccccc2Cl)cc1	none
COCCSc1ccccc1C(=O)NCC1CCCO1 (stereo not drawn)	D2 antag 34
OC[C@@H]1CN(Cc2cccc(C(F)(F)F)c2)C[C@H](n2cnc3c(NCc4ccco4)ncnc32)O1	none (no result: D2 antag, D2 PAM-1, D2 ag-1)
Cc1ccc(CNC(=O)c2cc3c(s2)CN(Cc2ccccc2)C3)cc1	D2 antag 39
O=C(NC(=O)N1CCN(c2cccc(Cl)c2)CC1)c1ccc(Cl)cc1	D2 antag 57
O=C(NC1CCN(S(=O)(=O)c2ccc(Cl)cc2)CC1)C1CCCCC1	none
CC1C(=O)N(Cc2cn(Cc3ccco3)nn2)CCS(=O)(=O)N1Cc1ccc(-c2ccc(Cl)cc2)cc1 (stereo not drawn)	none (no result: D2 antag, D2 PAM-1, D2 ag-1)
CC1(C(=O)NCC(F)(F)F)CCN1C(=O)C1(c2ccccc2)CC1 (stereo not drawn)	none (no result: D2 antag, D2 PAM-1, D2 ag-1)
CCCN(C(=O)c1c(-c2ccccc2)noc1C)c1c(N)n(Cc2ccccc2)c(=O)[nH]c1=O	D2 antag 65
CC(C)(C)NC(=O)C1CC(=O)OC1(C)C (stereo not drawn)	D2 PAM-1 33
CN(C)CCNC(=O)C(=O)c1c(-c2ccccc2)cc2ccccn12	none
COc1ccc(NC2c3ccccc3C(=O)N2c2ccccn2)cc1 (stereo not drawn)	D2 antag 41
CCOC(=O)CSc1nc(C)nc2c1sc1nc(C)c(C(C)=O)c(-c3ccc(OC)cc3)c12	D2 antag 39.6
COC(=O)COc1ccc2oc(-c3ccc(OC)cc3)cc(=O)c2c1	none (no result: D2 antag, D2 ag-2, D2 PAM-2)
Cc1cccnc1NC(=O)c1ccc(Cl)c(S(=O)(=O)N2CCCCCC2)c1	D2 antag 56
CCCn1c2ccccc2c2cnn(CC(=O)NC3CCCC(C)C3C)c(=O)c21 (stereo not drawn)	D2 antag 35
COc1ccc(CN(C)CC(O)COC(c2ccc(OC)cc2)c2ccc(OC)cc2)cc1 (stereo not drawn)	D2 antag 39
COc1cccc(NC(=O)CSc2nc3c(oc4ccccc43)c(=O)n2Cc2ccco2)c1	none (no result: D2 antag, D2 ag-2, D2 PAM-2)
Cc1nn2c(-c3ccco3)ccnc2c1-c1ccc(F)cc1	none (no result: D2 antag, D2 ag-2, D2 PAM-2)
OCCN(Cc1ccccc1)CC1CCCCC1	none
COc1ccccc1-c1nc2c(c(SCc3cccc(Cl)c3)n1)Cc1c(CO)cnc(C)c1O2	none (no result: D2 antag, D2 ag-2, D2 PAM-2)
CCc1cc2c(NC(Cc3c[nH]c4ccccc34)C(=O)O)nc(C)nc2s1 (stereo not drawn)	D2 antag 34.2
Cc1ccsc1/C=N/NC(=O)c1ccc2ccccc2c1	D2 antag 41
COc1ccc(CNS(=O)(=O)c2ccc(-c3cc(C(F)(F)F)on3)s2)cc1OC	none (no result: D2 antag, D2 ag-1, D2 ag-2, D2 PAM-2)
CCO/C=C1\SC(=S)N(c2ccc(Cl)cc2)C1=O	none
CCOc1ccc2nc(C)cc(Nc3ccccc3OCC)c2c1	none (no result: D2 antag, D2 ag-2, D2 PAM-2)
Cc1cc(C)nc(N/N=C/C2=C(N3CCOCC3)C(=C\c3ccc(Cl)cc3)/CC2)n1	none
O=C(Cn1ccc(=O)[nH]c1=O)c1ccc([N+](=O)[O-])o1	D2 ag-2 47 (no result: D2 antag, D2 PAM-1, D2 ag-1)
COc1cccc(-c2nc(SCc3cccc(Br)c3)n3[nH]c(=O)cc3n2)c1	none (no result: D2 antag, D2 ag-2, D2 PAM-2)
O=[N+]([O-])c1cccc(OCCN2CCC(Cc3ccccc3)CC2)c1	D2 antag 67
CSc1ccccc1C(=O)NCC1CCCO1 (stereo not drawn)	none
Nc1nnc(CC(=O)N/N=C/c2cccc(OCCOc3ccccc3)c2)s1	D2 antag 31
CN(CC1CCOCC1)C(=O)c1ccc2nc(Cc3cccc(Cl)c3)oc2c1	none (no result: D2 antag, D2 ag-1)

Screens as filed in PubChem BioAssay.
